# Measured values as given in PubChem BioAssay AID382 (SGCOxCompounds, 2006).
# Several values for one entry are separate records, joined by “and”; a condition that tells them apart may be missing. Equal values may be shown once. Activity calls are given as the source filed them. The rule behind the calls is not given here.
# Target: Dual specificity protein kinase CLK1 (Homo sapiens) (UniProt P49759)
# Assay: ligand-induced CLK1 melting temperature shift – biophysical, recombinant human kinase, DSF (AID 382)
# Settings: Recombinant CLK1, thermal shift (DSF), at 10 µM, protein 2 µM, buffer 10 mM HEPES, NaCl 150 mM, stronger effect = higher value
# Chain of Dual specificity protein kinase CLK1 (Homo sapiens) (P49759 whole entry, looked up): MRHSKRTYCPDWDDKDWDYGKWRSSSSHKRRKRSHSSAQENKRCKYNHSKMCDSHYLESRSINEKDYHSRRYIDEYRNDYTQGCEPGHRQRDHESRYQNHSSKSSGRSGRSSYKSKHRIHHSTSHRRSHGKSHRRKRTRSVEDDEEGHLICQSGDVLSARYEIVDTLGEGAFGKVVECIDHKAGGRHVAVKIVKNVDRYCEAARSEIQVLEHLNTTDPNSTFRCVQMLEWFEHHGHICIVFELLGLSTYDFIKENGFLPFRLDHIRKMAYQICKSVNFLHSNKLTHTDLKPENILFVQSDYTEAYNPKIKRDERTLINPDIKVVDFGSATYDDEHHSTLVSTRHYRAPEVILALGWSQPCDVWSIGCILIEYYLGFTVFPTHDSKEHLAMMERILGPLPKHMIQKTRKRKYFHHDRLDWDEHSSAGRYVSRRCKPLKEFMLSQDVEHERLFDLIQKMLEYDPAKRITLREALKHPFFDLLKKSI
row,Compound,Tm shift
1,CC(C)C(CO)Nc1nc(Nc2cccc(Cl)c2)c2ncn(C(C)C)c2n1 (centres undefined),6.23 Celsius (active)
2,CN(C)CCCn1cc(C2=C(c3c[nH]c4ccccc34)C(=O)NC2=O)c2ccccc21,6.98 Celsius (active)
3,O=c1c(-c2ccc(O)cc2)coc2cc(O)cc(O)c12,3.77 Celsius (active)
4,O=C1C(=O)C(c2ccc(O)cc2)Oc2cc(O)cc(O)c21 (centres undefined),4.8 Celsius (active)
5,Cc1c(O)cc(O)c2c1OC(c1ccc(O)c(O)c1)C(=O)C2=O (centres undefined),4.98 Celsius (active)
6,Cc1cc(O)c2c(c1)C(=O)c1cc(O)cc(O)c1C2=O,3.11 Celsius (active)
7,O=c1cc(-c2ccc(O)cc2)oc2cc(O)cc(O)c12,5.94 Celsius (active)
8,O=c1c(O)c(-c2ccc(O)c(O)c2)oc2cc(O)ccc12,7.11 Celsius (active)
9,CC1N=C2SC=CN2C(=O)C1CCN1CCC(=C(c2ccccc2)c2ccc(F)cc2)CC1 (centres undefined),6.74 Celsius (active)
10,O=C1c2ccccc2-c2n[nH]c3cccc1c23,4.9 Celsius (active)
11,O=c1c(O)c(-c2ccc(O)c(O)c2)oc2cc(O)cc(O)c12,8.34 Celsius (active) and 6.74 Celsius (active)
12,NCCCn1cc(C2=C(c3c[nH]c4ccccc34)C(=O)NC2=O)c2ccccc21,8.48 Celsius (active)
13,COC(=O)c1cnc2oc3ccc(O)cc3c2c1-c1ccccc1,6.11 Celsius (active)
14,CC(C)n1cnc2c(Nc3cccc(Cl)c3)nc(NCCO)nc21,5.26 Celsius (active)

# Same assay, conditions: Recombinant CLK1, thermal shift (DSF), at 10 µM, protein 2 µM, buffer 10 mM HEPES, NaCl 150 mM, with 50 mM Arg/Glu, stronger effect = higher value
row,Compound,Tm shift
1,CCC(CO)Nc1ccc2ncc(-c3ccc(O)cc3)n2n1 (centres undefined),7.54 Celsius (active)
2,CC(=O)c1cccc(-c2cnc3ccc(NCC4CC4)nn23)c1,5.75 Celsius (active)
3,Clc1cccc(-c2cnc3ccc(NC4CCOCC4)nn23)c1,6.06 Celsius (active)

# Same assay, conditions: Recombinant CLK1, thermal shift (DSF), at 10 µM, protein 2 µM, buffer 10 mM HEPES, pH 7.5, NaCl 150 mM, with 50 µM L-Arg/L-Glu (1:1), stronger effect = higher value
row,Compound,Tm shift
1,CC(C)[C@@H](CO)Nc1ccc2ncc(-c3cccc(C(F)(F)F)c3)n2n1,5.1 Celsius (active)
2,O=C(c1ccc(Nc2nccc(-c3cc4ccccc4s3)n2)cc1)N1CCC(N2CCCC2)CC1,6.1 Celsius (active)
3,O=c1[nH]c(O)c2c1c1c3ccccc3nc1n1cncc21,4.5 Celsius (active)
4,Oc1cccc(-c2cnc3ccc(NCC4CC4)nn23)c1,3.9 Celsius (active)
5,COc1cccc(-c2cnn3ccc(Nc4cccc(Cl)c4)nc23)c1,6 Celsius (active)
6,Nc1ccc(-c2cnc3ccc(NC4CCOCC4)nn23)cc1,4.8 Celsius (active)
7,CNC(=O)c1cc(Oc2ccc(NC(=O)Nc3ccc(C)c(C(F)(F)F)c3)cc2)ccn1,4.9 Celsius (active)
8,CCN(CC)CCNC(=O)c1c(C)[nH]c(/C=C2\C(=O)Nc3ccc(Cl)cc32)c1C,6.6 Celsius (active)
9,CC(=O)c1cccc(-c2cnc3ccc(N[C@H](CO)C(C)C)nn23)c1,6.7 Celsius (active)
10,Clc1ccc(-c2cnc3ccc(NC4CCOCC4)nn23)cc1,5.7 Celsius (active)
11,CCCCc1c(-c2ccc(O)cc2)[nH]c2nccnc12,3.5 Celsius (active)
12,CC(C)[C@@H](CO)Nc1ccc2ncc(-c3cccc(F)c3)n2n1,3.9 Celsius (active)
13,N#Cc1ccc(-c2cnc3ccc(NC4CCOCC4)nn23)cc1,7.2 Celsius (active)

# Same assay, conditions: Recombinant CLK1, thermal shift (DSF), at 10 µM, protein 2 µM, buffer 10 mM HEPES, pH 7.5, NaCl 150 mM, with 50 mM Arg/Glu, stronger effect = higher value
row,Compound,Tm shift
1,NC1=N/C(=C2/CCNC(=O)c3[nH]c(Br)cc32)C(=O)N1,4.4 Celsius (active)
2,CN(C)CCCn1cc(C2=C(c3c[nH]c4ccccc34)C(=O)NC2=O)c2ccccc21,4.4 Celsius (active)
3,Nc1ncnc2c1c(I)cn2[C@@H]1O[C@H](CO)C(O)C1O (some centres undefined),5.2 Celsius (active)
4,CC(O)(O)C1(O)C[C@@H]2O[C@@]1(C)n1c3ccccc3c3c4c(c5c6ccccc6n2c5c31)C(=O)NC4 (some centres undefined),5.1 Celsius (active)
5,CC(C)n1cnc2c(Nc3cccc(Cl)c3)nc(NCCO)nc21,4.6 Celsius (active)

# Same assay, conditions: Recombinant CLK1, thermal shift (DSF), measured here: replicate experiment 2, at 10 µM, run 2, protein 2 µM, buffer 10 mM HEPES, NaCl 150 mM, stronger effect = higher value
row,Compound,Tm shift
1,CC1N=C2SC=CN2C(=O)C1CCN1CCC(=C(c2ccccc2)c2ccc(F)cc2)CC1 (centres undefined),3.6 Celsius
2,O=C1c2ccccc2-c2n[nH]c3cccc1c23,3.2 Celsius
3,O=c1c(O)c(-c2ccc(O)c(O)c2)oc2cc(O)cc(O)c12,6 Celsius
4,COC(=O)c1cnc2oc3ccc(O)cc3c2c1-c1ccccc1,3.9 Celsius
